These results are taken from PubChem BioAssay (NCI).

Compounds without any hit were thinned out: in the full panel of roughly 83,000, 20% have a hit.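 Plates (96-well) were seeded with cells, treated with compound at one concentration, and incubated for 48 hours before percent growth was determined.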 The source made the active and inactive calls.

In this assay the test system is NCI-H322M lung. The assay can be described thus: NCI-60 one-dose screen, 48 h (100 = growth as untreated, 0 = no growth, -100 = all killed). To be noted: 10 µM unless noted. The protocol: Growth inhibition of the NCI-H322M human Non-Small Cell Lung tumor cell line is measured as a screen for anti-cancer activity. Cells are grown in 96 well plates and exposed to the test compound for 48 hours. Compounds are tested at a single concentration, which is 10^-5 M for most compounds. The reported endpoint is percent growth (GI% or GIPRCNT), where numbers from 0 - 100% represent growth inhibition, and numbers from -100% - 0 represent cell death. For example, a value of 40 represents 60% growth inhibition. A value of 0 means no net growth occurred over the course of the experiment. A value of -40 indicates 40% of cells at the beginning of the experiment died by the end of the experiment. A value of -100 means all cells are dead at the end of the experiment.
NCI-60 Human Tumor Cell Lines Screen was performed using the standard one-dose NCI protocol, which is described in more detail at https://dtp.cancer.gov/discovery_development/nci-60/default.htm.
Compounds with GIPRCNT values below 10 were considered active. Activity score was based on GIPRCNT using the following formula: […]
Score is 0 for GIPRCNT values of 100 or above, 50 for GIPRCNT values of 0, and 100 for GIPRCNT values of -100.
On to `Nc1ccc(C(OC(=O)c2cc3ccccc3c(Cc3c(O)c(C(=O)OC(c4ccc(N)cc4)(c4ccc(N)cc4)c4ccc(N)cc4)cc4ccccc34)c2O)(c2ccc(N)cc2)c2ccc(N)cc2)cc1`, for which the growth is 3.77% (active).

`CCCCn1c(C)nc2cc(Nc3nc(Cl)nc4nc[nH]c34)ccc21`: the growth is 76.8% (inactive).

As to `c1ccc(C(Nc2ccccn2)(c2ccccc2)c2ccccc2)cc1`, the growth was 64.8% (inactive).

For the compound `O=C(CN1CCN(c2ccccc2)CC1)N1CCN(c2nnc(-c3ccc(Cl)cc3)c(-c3ccc(Cl)cc3)n2)CC1`, the growth was 89.9% (inactive).

Consider `O=[N+]([O-])c1cccc(N=C(Nc2cccc([N+](=O)[O-])c2)c2ccccc2)c1`, for which the growth was 81.2% (inactive).

On to `NC(=O)c1noc(C(=O)c2ccccc2)c1N`, for which the growth is 104% (inactive).

`O=C(NC1CC1)c1ccc(-c2nc3ccc4[nH]ncc4c3c3c2CCCC3)cc1`: the growth is 41.7% (inactive).

On to `CC(C)c1ccc(Cn2ccc3c4c(N)nc(NC5CC5)nc4ccc32)cc1`, for which the growth was -93.2% (active).

For `O=C(O)/C=C(\c1nc2ccc([N+](=O)[O-])cc2[nH]1)c1cc(Cl)ccc1O`, the growth was 33.6% (inactive).

For the compound `C=CCOc1c(Br)cc(Br)cc1Br`, the growth was 45% (inactive).

Turning to `COc1cccc(OCC(O)CN2CCN(c3ccccc3)CC2)c1` (stereo not given), the growth is 129% (inactive).

For `CSC1=NC(=Nc2c(C)cccc2C)C2(CCC(C(C)(C)C)CC2)N1c1ccc(Cl)cc1` (stereo not given), the growth was 64.8% (inactive).

For `CC(COC(=O)c1ccccc1)N1CC2CCC(C1)O2` (stereo not given), the growth is 97.8% (inactive).

With `COc1ccc(/C(=C\c2cc(OC)c(OC)c(OC)c2)C(=O)N2CCN(c3ccccc3)CC2)cc1O`, the growth is 100% (inactive).

For the compound `CCOc1c(C#N)c2c(N)ncnc2n1C1OC(CO)C(O)C1O` (stereo not given), the growth was 76.6% (inactive).

For the compound `CCN(CC)CCCC(C)Nc1cnc(C(=O)Nc2cc(C)cc3cccnc23)cn1` (stereo not given), the growth was 84.2% (inactive).

In the case of `Cc1cc(C)c2c(n1)sc1c(Nc3ccc(Cl)cc3Cl)ncnc12`, the growth is 43.9% (inactive).

As to `COc1ccc(/C=C2\Cc3c(Br)cccc3C2=O)c(OC)c1`, the growth was 94.7% (inactive).

As to `O=[N+]([O-])c1ccccc1CN1CCCCC1`, the growth is 106% (inactive).

Take `Nc1nc2ccc([C@@H]3Nc4ccc5[nH]ncc5c4[C@H]4[C@H]5CCC(C5)[C@H]43)cc2s1`: the growth is -13% (active).

`COc1ccc(/C=C2\N=C(c3cccnc3)N(c3ccccc3)NC2=O)cc1`: the growth was 94.3% (inactive).

Turning to `Clc1ccc2c(c1)-c1ccccc1C1=NCCN12`, the growth is 25.3% (inactive).

`Cc1nn(-c2ccc(Cl)cc2)c(=O)n1CCN1CCOCC1`: the growth was 92.3% (inactive).

For `CC(=O)N(C)c1ccc(Nc2cc(C)[nH]c3ccc4ncnc4c23)cc1`, the growth was 77% (inactive).

Regarding `CN1CCN(Cc2ccc(NC(=O)c3cnc(F)c(C#Cc4cnc(N)c5ncccc45)c3)cc2C(F)(F)F)CC1`, the growth is 33.7% (inactive).

In the case of `CC(C)NCCCCCNc1cc(O)cc2cccnc12`, the growth is 56.9% (inactive).

On to `CCNS(=O)(=O)c1ccc(C)cc1`, for which the growth was 102% (inactive).

For `CCOC(=O)Nc1ccc2nc(-c3cscn3)[nH]c2c1`, the growth was 63.1% (inactive).

Regarding `CN(C)CCOc1nc2c3cccnc3cc(-c3cccc(Cl)c3)c2c2ncccc12`, the growth was 44.9% (inactive).

On to `Cc1nc2ccc(Nc3nc(Cl)nc(N4CCOCC4)n3)cc2n1Cc1ccccc1`, for which the growth is 51% (inactive).

As for `CC1(C)C(N(O)C(=O)Nc2ccc(Cl)cc2)N(c2ccc(Cl)cc2)C(=O)N1CC(=O)N/N=C/C=C/c1ccc([N+](=O)[O-])o1` (stereo not given), the growth is 49% (inactive).

As to `Cc1cc(C)cc(CCCCCCCCCCCCCCCCCC(=O)O)c1`, the growth was 110% (inactive).

For the compound `c1ccc(-c2[nH]c3ccccc3c2-c2ccccc2)cc1`, the growth is 82.2% (inactive).

Consider `COc1cc(C)c2c(=O)c3c(oc2c1)C(=O)c1c(O)c(OC)cc(O)c1C3=O`, for which the growth was 14.2% (inactive).

`COc1ccc(C(=O)c2c(N)nc3n2CCCC3)cc1OC`: the growth is 96.2% (inactive).

For `O=C1CC2(O)CSc3nc(=O)cc(n32)N1` (stereo not given), the growth was 93.2% (inactive).

Regarding `C=CCn1c(SCC(=O)Nc2ccc(C(=O)/C=C/c3ccccc3)cc2)nnc1-c1ccc(OC)c(OC)c1`, the growth was 85.9% (inactive).

For the compound `O=C(Nc1cnc(C(F)(F)F)cn1)c1cc(Cl)ccc1O`, the growth is 7.76% (active).

Take `O=C(O)c1cn(-c2ccccc2)nc1-c1ccc(O)cc1`: the growth was 100% (inactive).

As to `C#CC[C@@H]1C[C@]2(C)[C@H]3CC=C4[C@H]5[C@@H](C)[C@H](C)CC[C@]5(C(=O)NCCCCN)CC[C@@]4(C)[C@]3(C)CC[C@H]2C(C)(C)[C@H]1OC(C)=O`, the growth was 92.4% (inactive).
